This passage reports B-score results from PubChem BioAssay AID2156 (Johns Hopkins Ion Channel Center, 2009).

Screen size: about 310,000 compounds; about 3,400 (1.1%) were called active.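 Rule for the calls: active = fluorescence ratio B-score at most minus 3 library SDs, with starting brightness B-score within 2 library SDs (cut at about -5.5 in these data); inactive = the rest, inconclusive results apart.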 What follows is part of a selection rich in actives, with near analogues and random picks from the rest.

Potassium voltage-gated channel subfamily KQT member 2 (Rattus norvegicus), sequence (O88943 whole entry, looked up): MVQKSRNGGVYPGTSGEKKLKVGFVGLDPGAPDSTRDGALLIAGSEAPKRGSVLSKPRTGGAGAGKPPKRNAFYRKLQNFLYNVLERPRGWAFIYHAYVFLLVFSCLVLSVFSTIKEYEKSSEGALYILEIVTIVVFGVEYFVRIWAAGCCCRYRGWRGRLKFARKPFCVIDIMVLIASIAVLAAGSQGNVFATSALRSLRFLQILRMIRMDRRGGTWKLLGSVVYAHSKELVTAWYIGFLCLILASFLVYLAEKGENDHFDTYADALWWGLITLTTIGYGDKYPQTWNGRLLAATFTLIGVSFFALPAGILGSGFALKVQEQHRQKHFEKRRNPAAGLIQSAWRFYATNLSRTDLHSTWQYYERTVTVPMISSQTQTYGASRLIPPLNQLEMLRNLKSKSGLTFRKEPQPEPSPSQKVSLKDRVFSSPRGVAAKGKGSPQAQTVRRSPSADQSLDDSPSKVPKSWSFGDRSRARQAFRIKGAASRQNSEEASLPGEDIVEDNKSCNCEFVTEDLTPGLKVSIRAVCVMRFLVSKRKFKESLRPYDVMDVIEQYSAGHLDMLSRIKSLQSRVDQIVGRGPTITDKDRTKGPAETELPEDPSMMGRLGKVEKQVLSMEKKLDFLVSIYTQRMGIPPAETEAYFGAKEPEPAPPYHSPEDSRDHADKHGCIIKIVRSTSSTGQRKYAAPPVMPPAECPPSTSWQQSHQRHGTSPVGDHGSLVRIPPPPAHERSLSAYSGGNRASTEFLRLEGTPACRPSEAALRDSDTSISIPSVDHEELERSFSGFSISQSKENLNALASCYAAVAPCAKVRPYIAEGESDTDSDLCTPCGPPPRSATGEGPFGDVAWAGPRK

This assay concerns the target Potassium voltage-gated channel subfamily KQT member 2 (Rattus norvegicus) (UniProt O88943). The assay is described as follows: KCNQ2 channel blockers in CHO-K1 cells – cell-based, FluxOR thallium flux, B-score, primary screen (AID 2156). As to conditions: 20 min, at 10 µM; hits give low values.
As for `COc1cccc(CNc2nc3nc4c(c(=O)n3[nH]2)CCC4)c1`, the B-score entry was “inactive”.

Take `COc1ccc(N2CCN(S(=O)(=O)c3cc4c5c(c3)C(C)C(=O)N5CCC4)CC2)cc1` (centres undefined): the B-score result was “inactive”.

`COc1ccccc1NC(=O)CSc1nnc(-c2ccoc2C)n1CCc1ccccc1`: the B-score was -8.21 (active).

As to `COCCNC(=O)COc1ccccc1C`, the B-score was -1.11 (inactive).

With `COc1ccc(C2CC(c3cccs3)=NN2C(=O)CCC(=O)O)cc1OC` (centres undefined), the B-score result is “inactive”.

`COc1ccc(OC)c(/C(C)=N\NC(=O)c2cc3cc(Cl)ccc3n2C)c1`: the B-score was -8.07 (active).

As for `COc1ccc(-c2nnc(SCC(=O)Nc3cccnc3Cl)n2C)cc1`, the B-score entry is “inactive”.

As to `Cc1cccc(C(=O)OC(C)C(=O)NC2CCCc3ccccc32)c1O` (centres undefined), the B-score was -7.78 (active).

Regarding `CCC[C@@H]1C[C@@]1(CCC)[C@@H](NC(=O)c1ccccc1)c1ccc(C(=O)OC)cc1`, the B-score was -5.11 (inactive).

Turning to `COc1cccc(N2CC(C(=O)NCc3n[nH]c(=O)c4ccccc34)CC2=O)c1` (centres undefined), the B-score result is “inactive”.

Turning to `Cc1onc(-c2ccccc2Cl)c1C(=O)OCC(=O)c1ccccc1`, the B-score was -1.85 (inactive).

Take `COc1ccc(NC(=O)N2CCCC2C(=O)NCc2ccccc2Cl)cc1` (centres undefined): the B-score was -1.43 (inactive).

`CCC(=O)N1CCN(c2ccccc2NC(=O)COc2cccc(C)c2C)CC1`: the B-score is -4.29 (inactive).

On to `O=C(NCc1ccccc1)C1=C[C@@H](c2ccc(C(F)(F)F)cc2)C[C@@H](OCc2ccc(CO)cc2)O1`, for which the B-score was -7.51 (active).

Turning to `COc1ccccc1NC(=O)CSc1nnc(C)n1CC1CCCO1` (centres undefined), the B-score entry is “inactive”.

In the case of `Cc1ccc(C(C(=O)NC2CCCC2)N(Cc2ccco2)C(=O)CCC(=O)Nc2ccccn2)cc1` (centres undefined), the B-score was -1.92 (inactive).

On to `CCc1ccccc1NC(=O)/C(=C/c1ccccc1)c1ccccc1`, for which the B-score was -9.3 (active).

As to `O=C(NCC1CCCO1)c1cc2c([nH]c3ccccc32)c(-c2ccc(F)cc2)n1` (centres undefined), the B-score was -8.97 (active).

Turning to `Cc1ccc(CN2CCN(c3ccccc3Cl)CC2)o1`, the B-score is -0.4 (inactive).

Regarding `CC(C)(C)n1nnnc1C(c1ccc(Cl)cc1)N1CCSCC1` (centres undefined), the B-score entry was “inactive”.

As for `O=S(=O)(Nc1cccc(-c2ccc(N3CCOCC3)nn2)c1)c1ccc(Cl)c(Cl)c1`, the B-score entry was “inactive”.

In the case of `Cc1cc2oc3ccc(NCCC4CCCN4C)cc3c(=O)c2cc1C` (centres undefined), the B-score was -6.02 (active).

In the case of `Cc1ccccc1C(=O)Nc1ccccc1NC(=O)c1ccccc1C`, the B-score entry was “inactive”.

Turning to `CC(=O)Nc1ccc(Nc2c3ccccc3nc3ccccc23)cc1`, the B-score result is “inactive”.

For the compound `CC(c1ccco1)N(C(=O)Nc1ccccc1)C1CCCCC1` (centres undefined), the B-score was -5.91 (active).

As for `CSc1nc2ccccc2c(=O)n1Cc1ccc(F)cc1`, the B-score result is “inactive”.

With `COc1cccc(-c2nc(S(=O)(=O)c3ccccc3)c(N3CCOCC3)o2)c1`, the B-score entry was “inactive”.

On to `COc1ccc(C(=O)CN2C(=O)NC3(CCc4ccccc43)C2=O)c(OC)c1` (centres undefined), for which the B-score result is “inactive”.

Regarding `CN(Cc1ccccc1F)C(=O)C(Cc1ccccc1)NC(=O)c1ccccc1` (centres undefined), the B-score is -7.91 (active).

With `CC(=O)Nc1ccc(NC(=O)CSC2=NS(=O)(=O)c3ccccc3N2)cc1`, the B-score result is “inactive”.

Turning to `N#Cc1c(NC(=O)CCCN2C(=O)c3ccccc3C2=O)oc(-c2ccccc2)c1-c1ccccc1`, the B-score is -1.14 (inactive).

As for `CC(=O)Nc1cccc(C(=O)OCC(=O)NCc2cc(C)c(O)c(C)c2)c1`, the B-score result was “inactive”.

With `Cc1cc(C(=O)NNC(=O)c2cccc(S(=O)(=O)N3CCOCC3)c2)c2ccccc2n1`, the B-score is -0.22 (inactive).

Take `COc1ccc(-c2n[nH]c(C)c2-c2ccccc2OC)c(O)c1`: the B-score result was “inactive”.

Consider `Cc1nc2ccccc2c(C)c1C(=O)c1ccc(F)cc1`, for which the B-score is -1.04 (inactive).

For the compound `CCC(CC)c1nnc(NC(=O)C2=COCCO2)s1`, the B-score was -0.29 (inactive).

As to `Cc1ccc(S(=O)(=O)N(C)C)cc1NC(=O)C1Cc2ccccc2CN1C(=O)c1ccco1` (centres undefined), the B-score was -0.13 (inactive).

With `O=C(c1ccccc1Oc1ccccc1)N1CCN(c2ccc(F)cc2)CC1`, the B-score was -3.32 (inactive).

Take `CN1CCN(C2Cc3ccc(Cl)cc3Sc3ccc(F)cc32)CC1` (centres undefined): the B-score was -4.84 (inactive).

Take `COc1ccc(NS(=O)(=O)c2ccc(C)c(C(=O)NCC(c3cccs3)N3CCOCC3)c2)cc1` (centres undefined): the B-score is -0.42 (inactive).

As to `Cn1cccc1C(=O)NNC(=O)COc1ccc(Br)cc1`, the B-score is -0.05 (inactive).

With `CC(=O)c1c(C)[nH]c(C(=O)CN2C(=O)NC(C)(C)C2=O)c1C`, the B-score result is “inactive”.

In the case of `Cc1ccc2cc(CCNC(=O)c3c(-c4ccccc4Cl)noc3C)c(=O)[nH]c2c1`, the B-score is -1.13 (inactive).

`COc1ccc(NC(=O)CN(C)C(=O)/C=C/c2cn(Cc3ccccc3)nc2-c2cccnc2)cc1`: the B-score is -0.04 (inactive).

For `Cc1ccccc1C(=O)Nc1ccccc1Sc1ccccc1`, the B-score was -8.36 (active).

`CC(Oc1ccc(F)cc1)C(=O)N1CCN(c2ncccn2)CC1` (centres undefined): the B-score entry is “inactive”.

Regarding `CC1(C)Cc2ccccc2/C(=C/C(=O)c2ccccc2)N1`, the B-score is -5.67 (active).

As to `CCCc1nc(SCC(=O)Nc2ccc(S(=O)(=O)N(C)C)cc2)c2ccccc2n1`, the B-score entry is “inactive”.

`CC12CCC(=O)N1C(C(=O)Nc1ccc(F)c(F)c1F)CS2` (centres undefined): the B-score entry is “inactive”.

With `Cc1cc(OCCCCOc2ccc(C#N)cc2)ccc1[N+](=O)[O-]`, the B-score was -6.09 (active).

On to `Cc1ccc(C(=O)CSc2ccccc2C(=O)O)cc1`, for which the B-score result is “inactive”.

With `CCCCn1c(N)c(N(CCOC)C(=O)c2cccc(S(=O)(=O)N(C)c3ccccc3)c2)c(=O)[nH]c1=O`, the B-score is -0.06 (inactive).

Regarding `O=C1[C@H]2[C@@H](c3ccc(F)cc3)N3C(=O)N(c4ccc(C(F)(F)F)cc4)C(=O)[C@@]3(Cc3ccccc3)[C@H]2C(=O)N1C1CCCCC1`, the B-score was -0.02 (inactive).

As for `CCOc1ccc2ccccc2c1/C=N/NC(=O)c1c(C)cc(C)[nH]c1=O`, the B-score is -2 (inactive).

Take `O=C(Cc1ccccc1)n1nc(-c2ccccc2)nc1NCc1ccco1`: the B-score is -5.57 (active).

With `COc1cccc(CC(=O)Nc2nc(-c3ccc(OC)c(OC)c3)cs2)c1`, the B-score entry was “inactive”.

In the case of `Cc1ccc2nc(COc3ccc(N(C)S(=O)(=O)c4ccccc4)cc3)cc(=O)n2c1`, the B-score result is “inactive”.

On to `CC(C)NC(=O)c1ccc(Cl)cc1Cl`, for which the B-score result is “inactive”.

As for `COc1ccc(C(CNC(=O)COc2ccccc2OC)N2CCCCC2)cc1` (centres undefined), the B-score result is “inactive”.

Take `CC(OC(=O)CNC(=O)c1cccc(F)c1)C(=O)NC1CCCCC1C` (centres undefined): the B-score result was “inactive”.

Consider `COc1ccc(CN(C)C(=O)CC(c2ccccc2)c2ccccc2)cc1`, for which the B-score is -2.95 (inactive).

In the case of `Cc1ccc(C2=Nc3c(ccc4ccccc34)C(c3ccncc3)=NN2)cc1`, the B-score was -7.02 (active).

`CC(Cc1ccccc1)C(=O)N(C)Cc1ccccc1` (centres undefined): the B-score was -0.83 (inactive).

With `O=C(Nc1cccc(Cl)c1N1CCOCC1)c1cccnc1`, the B-score entry was “inactive”.
